Results from PubChem BioAssay (NCI).
About 83,000 compounds went through this panel and 20% of them were active in at least one assay; those are over-represented in the sample as a whole.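 Method: cells in 96-well plates; compound added at one concentration; 48 h incubation; percent growth measured; values under 10 scored active.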 Active and inactive are the calls of the source.

Key:
Experiment in all cases: NCI-60 one-dose screen, 48 h (100 = growth as untreated, 0 = no growth, -100 = all killed)
Conditions in all cases: 10 µM
NCI-H226 lung = tested on: NCI-H226 lung
HOP-62 NSCLC = tested on: HOP-62 NSCLC
NCI-H460 lung = tested on: NCI-H460 lung
NCI-H522 lung = tested on: NCI-H522 lung
A549/ATCC NSCLC = tested on: A549/ATCC NSCLC
786-0 renal = tested on: 786-0 renal
COLO 205 colon = tested on: COLO 205 colon
DU-145 prostate = tested on: DU-145 prostate
K-562 leukemia = tested on: K-562 leukemia
MALME-3M melanoma = tested on: MALME-3M melanoma
MDA-MB-231 breast = tested on: MDA-MB-231 breast
RXF 393 renal = tested on: RXF 393 renal
SF-268 CNS = tested on: SF-268 CNS
SF-295 CNS = tested on: SF-295 CNS
SF-539 CNS = tested on: SF-539 CNS
UACC-257 melanoma = tested on: UACC-257 melanoma
M14 melanoma = tested on: M14 melanoma
HOP-92 NSCLC = tested on: HOP-92 NSCLC

Measured: growth

COc1ccc2c(c1)C(=O)/C(=C/c1ccc([N+](=O)[O-])o1)O2
active: NCI-H226 lung -13.7% | HOP-62 NSCLC -45.3% | NCI-H460 lung -46.8% | NCI-H522 lung -85% | A549/ATCC NSCLC -5.34% | 786-0 renal -71% | COLO 205 colon -81.6% | DU-145 prostate -85% | K-562 leukemia -34.8% | MALME-3M melanoma -77.8% | MDA-MB-231 breast -76.9% | RXF 393 renal -78.3% | SF-268 CNS -72.7% | SF-295 CNS 3.29% | SF-539 CNS -49.8% | UACC-257 melanoma -85.6% | M14 melanoma -64.2%

CCOS(=O)(=O)c1c(C(C)C)cc(C(C)C)cc1C(C)C
inactive: NCI-H226 lung 99.5% | HOP-62 NSCLC 98.9% | NCI-H460 lung 103% | HOP-92 NSCLC 99.1% | NCI-H522 lung 100% | A549/ATCC NSCLC 102% | 786-0 renal 105% | COLO 205 colon 104% | DU-145 prostate 103% | K-562 leukemia 92.8% | MALME-3M melanoma 89.6% | MDA-MB-231 breast 99.5% | RXF 393 renal 108% | SF-268 CNS 100% | SF-295 CNS 98.9% | SF-539 CNS 99.4% | UACC-257 melanoma 105% | M14 melanoma 92.8%
